# PubChem BioAssay AID1706 (The Scripps Research Institute Molecular Screening Center, 2009)
# Screen size: about 290,000 compounds; about 400 (0.14%) were called active. This is one part of a sample in which actives are shown more often than they occur. No stated cut-off is given here; in the data, active means inhibition above about 12%; inactive means the rest.
# Biological target: Replicase polyprotein 1ab (Severe acute respiratory syndrome coronavirus) (UniProt P0C6X7)
# Test: blockers of SARS 3CLpro peptide cleavage – biochemical, quenched FRET, primary screen (AID 1706)
# Details: recombinant SARS-CoV 3CLpro, at 6 µM, stronger effect = higher value
row,SMILES,inhibition
1,CN(Cc1ccccc1)C(=O)c1cccc(C(=O)N(C)Cc2ccccc2)c1,-1.52% (inactive)
2,O=C1c2ccccc2C(=O)N1CCOc1ccc(F)cc1,-2.34% (inactive)
3,COc1cccc(NC(=O)CN2CCN(CC(=O)Nc3ccccc3Cl)CC2)c1,-3.69% (inactive)
4,C[C@@]12C(=O)N(c3cccc(Br)c3)C(=O)N1[C@H](c1ccc(Cl)cc1)[C@@H]1C(=O)N(C3CCCCC3)C(=O)[C@@H]12,32.5% (active)
5,O=C(Nc1cccc(NC(=O)c2ccccc2[N+](=O)[O-])c1)c1ccccc1Cl,0.79% (inactive)
6,O=C(O)c1ccc(NC(=O)c2cn(-c3ccccc3)nc2-c2ccc(Cl)cc2)cc1,12.7% (active)
7,O=c1cc(-c2ccccc2)nc(N2CCCCC2)[nH]1,3.63% (inactive)
8,COc1ccc(N2CCN(C(=O)CNC(=O)c3ccc(Br)o3)CC2)cc1,-5.34% (inactive)
9,CC(=O)c1c(C)n(C(C)C)c2ccc(O)cc12,-1.9% (inactive)
10,O=C(NCCCn1ccnc1)c1cc2c(s1)CCCC2,-1.18% (inactive)
11,CN(C)/N=C/c1cn(-c2ccccc2)nc1-c1cccnc1,9.07% (inactive)
12,CCc1ccc(-n2c(SCc3cc(=O)n4cc(Br)ccc4n3)nc3[nH]ncc3c2=O)cc1,0.2% (inactive)
13,CCN(CC)S(=O)(=O)c1ccc(Cl)c(C(=O)NCCN2CCOCC2)c1,-0.28% (inactive)
14,COc1cc(NS(=O)(=O)c2ccc(NC(=S)NC(=O)c3ccc(Br)cc3)cc2)ncn1,-2.77% (inactive)
15,O=C(Nc1ccc(S(=O)(=O)N2CCCCC2)cc1)C1CC(=O)N(c2ccc(F)cc2)C1 (centres undefined),1.61% (inactive)
16,Cc1cc(C)cc(C(=O)NCCN2CCOCC2)c1,-2.25% (inactive)
17,COC(=O)COc1cccc2c(=O)n(CC(=O)NCCc3ccc(OC)c(OC)c3)ccc12,4.26% (inactive)
18,O=C(NC(Cc1ccccc1)C(=O)O)/C(=C\c1ccccc1)NC(=O)c1ccco1 (centres undefined),1.59% (inactive)
19,O=C(O)c1ccccc1CSc1nc2ccccc2s1,9.25% (inactive)
20,COc1ccc(C(CCN(Cc2ccc(OC)c(OC)c2)C(=O)CCl)c2ccccc2)cc1 (centres undefined),34.5% (active)
21,COc1ccc(NC(=O)CSc2nncc(=O)n2N)cc1OC,-1.55% (inactive)
22,CCNS(=O)(=O)c1ccc(CCC(=O)N2CCN(c3cc(Cl)ccc3C)CC2)cc1,0.81% (inactive)
23,Cc1ccc(CS(=O)(=O)CCC(=O)NCc2ccc(F)cc2)cc1,-1.28% (inactive)
24,COc1ccc(C(=O)NCCSc2ccccc2C)cc1,6.37% (inactive)
25,O=C(NCCCN1CCCCC1)C1CCCN(c2ncnc3c2nc2n3CCCCC2)C1 (centres undefined),1.81% (inactive)
26,Cc1cccc(N2C(=O)N3[C@H](c4ccc(F)cc4)[C@@H]4C(=O)N(C5CCCCC5)C(=O)[C@@H]4[C@]3(Cc3ccccc3)C2=O)c1,9.1% (inactive)
27,Cc1cccc(-c2noc(CCC(=O)NC3CCCC3)n2)c1,-2.1% (inactive)

row,SMILES,inhibition
1,CCc1nnc(NC(=O)[C@@H](NC(=O)c2cccc(C)c2)C(C)C)s1,4.69% (inactive)
2,CC(C)Nc1ccc(-n2nc3ccccc3[n+]2[O-])cc1,-2.9% (inactive)
3,CC1CCN(Cc2nc3c(c(=O)n(C)c(=O)n3C)n2CCc2ccccc2)CC1,0.08% (inactive)
4,O=C(NCCCN1CCOCC1)C1CCCN(S(=O)(=O)N2CCCCC2)C1 (centres undefined),0.26% (inactive)
5,Cc1cccc2c1N(CC(=O)OC(C)C)C(=O)C2=O,4.13% (inactive)
6,COc1ccc(Cl)cc1NS(=O)(=O)c1cccc(C(=O)NCC2CCCO2)c1 (centres undefined),-1.42% (inactive)
7,O=C(COc1ccc(S(=O)(=O)Nc2cccc(C(F)(F)F)c2)cc1)N1CCOCC1,-1.24% (inactive)
8,COc1ccc(N(Cc2ccc(N(C)C)cc2)C(=O)c2ccc(S(C)(=O)=O)cc2)cc1,0.16% (inactive)
9,Cc1ccc2cccc(OCCCOc3ccccc3CO)c2n1,-3.15% (inactive)
10,Cc1cc(CNCc2c(C(=O)N(C)Cc3ccccc3)nc3ccccn23)nn1C,-0.39% (inactive)
11,COc1cc(/C=C(\C#N)c2nc3ccccc3[nH]2)ccc1O,-3.33% (inactive)
12,CC(=O)c1ccc(S(=O)(=O)N2CCC(Oc3ccc(-n4cnnn4)cc3)CC2)cc1,-1.99% (inactive)
13,CCC(C)(C)NC(=O)CN(C(=O)CCC(=O)Nc1nccs1)c1ccc2c(c1)OCO2,-3.34% (inactive)
14,COc1ccccc1CNC(=O)C1CCN(S(=O)(=O)c2ccc3c(c2)OCCO3)CC1,0.14% (inactive)
15,O=C(NCCc1ccccc1Cl)C1CCC(=O)N(CCCc2ccccc2)C1 (centres undefined),0% (inactive)
16,O=C(Nc1ccc(Cl)c(Cl)c1)c1ccccc1NC(=O)C1CC=CCC1C(=O)O (centres undefined),4.04% (inactive)
17,CCCCNC(=O)N(O)C1N(/N=C/c2ccccc2O)C(=S)SC1(C)C (centres undefined),4.34% (inactive)
18,O=C(NCc1cccc(C(F)(F)F)c1)c1cccc(S(=O)(=O)N2CCN(Cc3ccccc3)CC2)c1,1.65% (inactive)
19,COC(=O)COc1cccc2c(=O)n(CC(=O)NCc3ccccc3)ccc12,12.8% (active)
20,Cc1ccnc(NS(=O)(=O)c2ccc(NC(=O)c3oc4ccccc4c3C)cc2)n1,-4.86% (inactive)
21,CN1CCN(C(=O)c2ccc(NS(=O)(=O)c3ccccc3)cc2)CC1,-0.96% (inactive)
22,O=C(NC1CCC(O)CC1)c1ccccc1OCc1ccc(F)cc1 (centres undefined),0.54% (inactive)
23,Cc1cccc2c1N(CCOc1ccccc1)C(=O)C2=O,17.8% (active)
24,Cn1c(=O)c(=O)n(C)c2cc(S(=O)(=O)CCC(=O)N3CCCCC3)ccc21,-7.51% (inactive)
25,COc1ccccc1C(=O)NCc1nnc(SC(C)C(=O)Nc2nccs2)n1C (centres undefined),1.41% (inactive)
26,CN(C)Cc1c(C(=O)N/N=C/c2ccccc2OCc2ccc(F)cc2)nnn1-c1nonc1N,0.8% (inactive)
27,O=C(NCc1ccccc1)c1ccc(S(=O)(=O)Nc2cccc(C(F)(F)F)c2)cc1,17.3% (active)

row,SMILES,inhibition
1,CN1C(CC(=O)Nc2ccc(Br)cc2)c2ccccc2CC1(C)C (centres undefined),0.03% (inactive)
2,COc1ccccc1/C=C/C(=O)NC(=S)N1CCOCC1,2.02% (inactive)
3,CC(=O)c1cc(C#N)c(N2CCCCC2)nc1C,5.03% (inactive)
4,COc1ccc(CNC(=O)c2cc(=O)c3c(C)cc(C)cc3o2)cc1,6.16% (inactive)
5,COc1ccc(S(=O)(=O)c2c[nH]c(=S)[nH]c2=O)cc1Cl,-1.78% (inactive)
6,Cc1ccc(C)c(NC(=O)c2cc(-c3cc(C)cc(C)c3O)n[nH]2)c1,5.71% (inactive)
7,COc1ccc(NC(=O)c2ccccc2[N+](=O)[O-])cc1OC,3.06% (inactive)
8,CCCCNC(=O)N(O)C1N(/N=C/c2ccc(N(C)C)cc2)C(=S)SC1(C)C (centres undefined),77.3% (active)
9,CC(C)CCn1cnc2c1c(=O)n(CC(=O)NC(N)=O)c(=O)n2Cc1ccccc1,2.02% (inactive)
10,CC(C)(C)C(=O)NC1CC2CCCC(C1)N2C(=O)Nc1ccccc1F (centres undefined),-4.3% (inactive)
11,CCC(C)N1C(=S)SC(C)(C)C1N(O)C(=O)NC1CCCCC1 (centres undefined),-0.75% (inactive)
12,Cc1cccc(C(=O)Nc2nnc(S(=O)(=O)N3CCCCCC3)s2)c1,0.72% (inactive)
13,CC(c1cccnc1)N(CCN(C)C)C(=O)Nc1ccc(Cl)c(Cl)c1 (centres undefined),2.29% (inactive)
14,O=C(C1CCC(C(=O)N2CCCC2)CC1)N1CCCC1 (centres undefined),-3.63% (inactive)
15,COc1ccc(/C=C(\C#N)c2c[nH]c3ccccc23)cc1,14.6% (active)
16,COc1ccc(CCNC(=O)/C(C#N)=C2\N=C(NC(=O)c3cccs3)c3ccccc32)cc1,1.64% (inactive)
17,COc1ccc(-c2nn(-c3ccccc3)cc2/C=C\C(=O)Nc2ccc(C(=O)O)cc2)cc1,7.15% (inactive)
18,Cc1cccc([C@@H]2[C@@H]3C(=O)N(Cc4ccccc4)C(=O)[C@@H]3[C@]3(C)C(=O)N(c4ccc(Br)cc4)C(=O)N23)c1,-2.23% (inactive)
19,CCOC(=O)c1cccc(NC(=O)C2CCN(c3ncnc4c3nc3n4CCCCC3)CC2)c1,6.86% (inactive)
20,COc1ccc(/C=C2\SC(=O)N(CCC(=O)NCCCn3ccnc3)C2=O)cc1,-3.79% (inactive)
21,COc1cc(CCC(=O)N2CCN(c3ccccc3Cl)CC2)cc(OC)c1OC,-0.35% (inactive)
22,O=C(NCCc1ccc(Cl)cc1)c1cccc(N2CCCC2=O)c1,3.05% (inactive)
23,COCC1CCN(C(=O)c2ccc3oc(Cc4ccccc4)nc3c2)C1 (centres undefined),1.1% (inactive)
24,Cc1nn2c(=O)cc(COC(=O)c3ccc(NC(=O)C(C)(C)C)cc3)nc2s1,-0.62% (inactive)
25,CCOC(=O)CN(Cc1ccc(OC)c(OC)c1)S(=O)(=O)c1ccc(OC)cc1,4.93% (inactive)
